Only some compounds are listed: those with a hit (about 3.8% of all), similar ones and a draw of the others.
IDH1 R132H inh: inhibitors of human mutant IDH1 R132H; Potency, µM (series often up to 76.6 µM), for inactives: at the top dose activity change, negative = inhibition, usual class: inhibitors; actives 0.093% (n = 390,000); IDH1-R132H enzyme, NADPH consumption, diaphorase/resazurin fluorescence; O75874; AID 602179; further: on the % scale 0 is the no-effect control and ±100 the full control effect; nearly all actives have a fitted effect of over 65% in size
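IDH1-R132H (0.5 ug/mL dispensed) in pH 7.5 Tris buffer was preincubated 30 min with compound, then given a substrate mix of 0.016 mM NADPH and 2 mM alpha-KG for 80 min at room temperature; remaining NADPH was read by diaphorase/resazurin fluorescence.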
A549 tox-1: counter-screen for Nrf2 inhibitors: cytotoxicity in A549 cells; A549 ARE-Fluc cells, CellTiter-Fluor viability, 18-24 h; actives 0.16% (n = 390,000); Potency, µM (doses to about 46 µM), for the others: at the highest dose activity change, negative = cytotoxicity, actives largely listed as inhibitors; further: on the % scale 0 is the no-effect control and ±100 the full control effect
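A549 ARE_Fluc cells in 5% FBS OPTI-MEM were exposed to compounds in concentration-response for 18-24 h at 37 deg C. Viability was read by CellTiter-Fluor fluorescence (Ex 405/Em 525) after 30 min, before the luciferase read.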
ELG1 repair inh: ELG1-dependent DNA repair inhibition. actives 2.3% (n = 330,000). Potency, µM (titrated, usually from 46.1 µM), without a hit: at the highest dose activity change, negative = inhibition, hits mostly inhibitors. HEK293T ELG1-luciferase reporter, luminescence, 16 h; DNA damage induced by 5-fluorouridine; further: on the % scale 0 is the no-effect control and ±100 the full control effect; nearly all actives have a fitted effect of over 55% in size
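Quantitative HTS, concentration-response format. 2,000 cells/well co-treated with 5-fluorouridine and compound, 16 hr in 5% CO2 at 37 °C; ONE-Glo luminescence read after 30 min.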
Nrf2 block: inhibitors of Nrf2 signaling; Potency, µM (highest dose often 46 µM), without a hit: at the highest dose activity change, negative = inhibition, usual class: inhibitors; actives 2.1% (n = 360,000); A549 ARE-Fluc reporter, luciferase luminescence, 18-24 h; further: on the % scale 0 is the no-effect control and ±100 the full control effect; nearly all actives have a fitted effect of over 60% in size
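Two sequential reads on A549 ARE_Fluc cells exposed to compound for 18-24 h: a CellTiter-Fluor fluorescence read for viability, then a luciferase luminescence read for Nrf2/ARE activity.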
Nrf2 ARE act: activators of Nrf2 (ARE) signaling; actives 0.31% (n = 410,000); Potency, µM (titrated, usually from 46.1 µM), for inactives: at the highest dose activation, actives largely listed as activators; AREc32 ARE-luciferase reporter (MCF7-derived line), luminescence, 24 h; further: % of control where 0% means no effect; nearly all actives have a fitted effect of over 65% in size
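Nrf2 activation is followed as ARE-luciferase induction in the AREc32 line after one day of compound treatment; luminescence is read with Steady-Glo.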
FLuc counter 3: counter-screen for Nrf2 inhibitors: firefly luciferase enzyme inhibition; shares compounds with Nrf2 block; AID 720522; Potency, µM (highest dose often 57.5 µM), for the others: at the highest dose activity change, negative = inhibition, most hits filed as inhibitors; purified firefly luciferase, luminescence inhibition; actives 4% (n = 1,400); further: on the % scale 0 is the no-effect control and ±100 the full control effect; nearly all actives have a fitted effect of over 65% in size
Target sequence (P08659 whole entry, looked up): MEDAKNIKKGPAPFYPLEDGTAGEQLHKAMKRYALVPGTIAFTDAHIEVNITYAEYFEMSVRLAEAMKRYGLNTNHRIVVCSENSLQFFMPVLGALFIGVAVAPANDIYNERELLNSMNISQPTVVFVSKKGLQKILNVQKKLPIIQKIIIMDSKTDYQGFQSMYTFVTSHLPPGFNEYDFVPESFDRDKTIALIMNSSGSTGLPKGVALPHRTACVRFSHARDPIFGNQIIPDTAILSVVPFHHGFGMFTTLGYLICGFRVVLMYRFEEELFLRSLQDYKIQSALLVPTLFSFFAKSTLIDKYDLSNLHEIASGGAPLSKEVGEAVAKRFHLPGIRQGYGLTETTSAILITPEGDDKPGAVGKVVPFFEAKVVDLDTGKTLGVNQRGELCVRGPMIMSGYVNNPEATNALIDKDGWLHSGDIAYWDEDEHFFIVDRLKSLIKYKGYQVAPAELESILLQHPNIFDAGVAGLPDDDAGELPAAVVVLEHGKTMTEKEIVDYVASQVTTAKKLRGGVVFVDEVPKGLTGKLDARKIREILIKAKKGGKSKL
A549 tox-2: toxic to A549 ARE-Fluc cells in Nrf2 counterscreen | actives 2% (n = 1,400) | Potency, µM (doses to about 46.1 µM), without a hit: at the top dose activity change, negative = cytotoxicity, hits mostly inhibitors | A549 ARE-Fluc cells, cytotoxicity counterscreen | shares compounds with Nrf2 block | AID 720523;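 further: cells exposed to compounds for 18 to 24 hours; on the % scale 0 is the no-effect control and ±100 the full control effect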
ARE-Fluc inh: reduces Nrf2 ARE reporter signal in A549 cells; shares compounds with Nrf2 block; A549 ARE-firefly luciferase reporter, luminescence; Potency, µM (highest dose often 46.1 µM), inactives show at the highest dose activity change, negative = inhibition, actives largely listed as inhibitors; actives 74% (n = 1,400); AID 720524; further: on the % scale 0 is the no-effect control and ±100 the full control effect; nearly all actives have a fitted effect of over 65% in size
* hit, by the source's call; ? = inconclusive; . = no result shown; [ ] = another dose, or the depositor's remark. The call rests on the fitted dose curve; in most records, active means well fitted curve in the direction sought with a large enough effect; inconclusive means small, poorly fitted or top-dose-only effect, or another doubt; inactive means no such curve, though single readings can be large; an effect the other way counts as inactive or inconclusive. Potency means the concentration at half of the fitted maximal effect.

SMILES	IDH1 R132H inh	A549 tox-1	ELG1 repair inh	Nrf2 block	Nrf2 ARE act	FLuc counter 3	A549 tox-2	ARE-Fluc inh
CCc1cc(C(=O)N2CCN(C(=O)c3ccccc3)CC2)sc1C	0.8%	-4.8%	-4.6%	?	-0.2%	.	.	.
O=C(Nc1ccc(S(=O)(=O)N2CCCC2)cc1)c1ccc(CN2CCOCC2)cc1	9.9%	-13.5%	?	4.11µM*	4.8%	-1.9%	-7.8%	8.2µM*
COc1ccc(-c2nc(CSCC(=O)N3CCN(c4ccc(OC)cc4)CC3)c(C)o2)cc1	-0.1%	-10.9%	.	4.61µM*	-0.6%	-13.8%	-19.2%	9.2µM*
COc1cc(OC)cc(C(=O)N(Cc2ccco2)Cc2cccs2)c1	.	10.9%	.	-6.5%	.	.	.	.
CCc1nn(CC(=O)Nc2ccc(NC(C)=O)cc2)c(=O)c2cc3sccc3n12	-11.0%	8.3%	.	12.1%	-1.2%	.	.	.
O=C(NCC(c1ccco1)N1CCCC1)c1ccc(Cl)c(S(=O)(=O)N2CCc3ccccc32)c1 (stereo not drawn)	1.1%	8.2µM*	?	1.3µM*	7.2%	-13.6%	-29.1%	.
O=C(NCc1ccco1)/C(=C/c1ccc(C(F)(F)F)cc1)c1nc2ccccc2[nH]1	-4.8%	-0.6%	?	?	?	.	.	.
CC(C)Cc1nc2sc3c(NCc4ccco4)ncnc3c2c2c1COC(C)(C)C2	-3.3%	-3.2%	?	-2.2%	0.0%	.	.	.
CC(C)Cn1c(N)c(C(=O)COC(=O)/C=C/c2ccccc2)c(=O)n(C)c1=O	-0.8%	?	?	6.51µM*	0.2%	1.3%	-4.8%	7.31µM*
COCCn1c(SCC(=O)c2c(C)[nH]c3ccccc23)nc2cc(C(=O)NC(C)C)ccc2c1=O	-28.3%	11.8%	.	12.1%	13.6%	.	.	.
O=c1c2ccccc2nc(COc2ccccc2)n1/N=C/c1cc([N+](=O)[O-])ccc1O	-1.7%	-8.8%	-20.8%	-22.4%	2.1%	.	.	.
Cc1ccc(N2CCN(S(=O)(=O)c3c(C)[nH]c(=O)[nH]c3=O)CC2C)cc1 (stereo not drawn)	-5.6%	12.0%	.	.	0.5%	.	.	.
Cc1ccc(NC(=O)c2ccc3c(=O)n4c(nc3c2)CCCCC4)nc1	0.7%	-6.5%	0.0%	2.3%	3.2%	.	.	.
CC(C)(C)c1ccc(C(=O)NNC(=O)c2cccc(Br)c2)cc1	7.3%	-12.2%	?	.	7.1%	.	.	.
CCCC(=O)NCCCCNC(=O)CCC	8.1%	-3.4%	-5.2%	-12.3%	1.9%	.	.	.
Cc1cccc(C(=O)Nc2ccnc(-c3ccncc3)n2)c1	-12.9%	?	-28.2%	2.59µM*	-0.2%	-2.6%	0.7%	-24.3%
Cc1ccc(Cn2c(CN(C)Cc3ccccc3)nc3c2c(=O)n(C)c(=O)n3C)cc1	11.4%	.	?	-12.2%	3.1%	.	.	.
C[C@@H]1C=CC(=O)O[C@@H]1c1ccc(Cl)cc1	2.4%	-0.7%	?	9.2µM*	0.4%	0.7%	-15.0%	5.8µM*
O=C1CCCC1C(=O)Nc1ccc2ccccc2c1 (stereo not drawn)	-16.4%	-3.7%	?	-0.7%	3.8%	.	.	.
c1ccc(-c2csc3ncnc(NCC4COc5ccccc5O4)c23)cc1 (stereo not drawn)	0.4%	0.7%	?	1.64µM*	7.9%	-9.2%	0.0%	1.16µM*
Cc1cccc(C(=O)Nc2ccc3oc(-c4ccncc4)nc3c2)c1	-16.8%	-2.4%	.	9.2µM*	-1.0%	-17.7%	-4.6%	1.46µM*
CCC[n+]1c(/C=C/c2c(OC)cc(OC)cc2OC)ccc2ccccc21	.	.	.	.	.	-2.2%	7.31µM*	2.31µM*
O=C(CN1c2cccc3cccc(c23)S1(=O)=O)Nc1ccccc1F	9.5%	-1.3%	?	2.9%	0.5%	.	.	.
Cc1ccc(C(=O)c2ccc(O)cc2)cc1C	-2.4%	1.1%	?	14.7%	3.4%	.	.	.
Cc1ccc(Nc2nc(N)c([N+](=O)[O-])c(N3CCC(C)CC3)n2)cc1C	-7.4%	-1.6%	?	10.1%	-0.3%	.	.	.
SMILES	IDH1 R132H inh	A549 tox-1	ELG1 repair inh	Nrf2 block	Nrf2 ARE act	FLuc counter 3	A549 tox-2	ARE-Fluc inh
CC(C)(C)c1cc(C(=O)Nc2cccnc2)cc(C(=O)Nc2cccnc2)c1	4.0%	-20.5%	?	9.2µM*	0.1%	-5.4%	-5.5%	?
CCOc1ccc(OCc2ccc(C(=O)NN=Cc3ccc[nH]3)cc2)cc1	3.1%	?	?	1.84µM*	3.3%	-10.2%	?	1.84µM*
O=C(Nc1ccc(Cl)cc1)Nc1ccc(N2CCCC2)c(S(=O)(=O)Nc2ccccc2Cl)c1	-0.7%	?	17.0%	3.26µM*	2.4%	0.4%	?	6.51µM*
C[C@]12CCC(=O)C=C1[C@H](O)C[C@@H]1[C@@H]2[C@@H](O)C[C@@]2(C)[C@H]1CC[C@]2(O)C(=O)CO	-6.2%	-1.1%	?	6.9%	-0.4%	.	.	.
CC1CC(C)C(=O)C(C(CC2CC(=O)NC(=O)C2)OC(=O)CC(=O)c2ccccc2)C1 (stereo not drawn)	3.5%	?	.	5.17µM*	-1.2%	2.3%	-19.2%	0.206µM*
COc1cc(Cl)c(C)cc1NC(=O)C(OC(=O)CNC(=O)c1ccccc1)c1ccccc1 (stereo not drawn)	.	0.6%	.	15.2%	.	.	.	.

Bioassay records: PubChem BioAssay, National Center for Advancing Translational Sciences (NCATS)
